Experiment [1] in a line: qHTS assay to identify small molecule antagonists of the vitamin D receptor (VDR) signaling pathway - cell viability counter screen (AID 743225). Further: nearly all actives have a fitted effect of over 50% in size. An outline of the steps: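 VDR-UAS-bla HEK 293T cells were plated and incubated 4 h at 37C, then dosed with compound plus 3 nM (final) 1-alpha,25-dihydroxyvitamin D3 for 16 h. After the 2 h beta-lactamase read, viability in the same wells was read as CellTiter-Glo luminescence after 30 min at room temperature.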
On the technique in general: Quantitative high-throughput screening tests each substance at several concentrations.

Experiment [2] is described as follows: qHTS assay to identify small molecule agonists of the NFkB signaling pathway (AID 1159509; active means well fitted curve in the direction sought with a large enough effect in the signal ratio in the repeat runs, not every such curve was filed as active; the % refers to the signal ratio). Summed up: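 Beta-lactamase reporter assay run in quantitative high-throughput format on an NF-kB-responsive ME-180 line, with 5 hr compound treatment and a FRET-based blue/green fluorescence readout.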
Experiment [3] can be described thus: qHTS assay to identify small molecule agonists of the endoplasmic reticulum stress response signaling pathway (AID 1159516; active means well fitted activation curve with a large enough effect in the signal ratio in the repeat runs, not every such curve was filed as active; the % refers to the signal ratio). Summed up:
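Fluorescence at 460 and 530 nm (405 nm excitation) reports beta-lactamase from an ER stress response element in HeLa cells treated 5 hr at 37 C.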

Experiment [4] in a line: qHTS assay to identify small molecule agonists of the endoplasmic reticulum stress response signaling pathway - cell viability counter screen (AID 1159517; calls by dose curve; further: nearly all actives have a fitted effect of over 50% in size). An outline of the steps: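 Cytotoxicity of test compounds toward ESRE-bla HeLa cells was assessed after 5 hr exposure. The luminescent CellTiter-Glo signal was measured 30 min after reagent addition.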
Experiment [5] is described as follows: qHTS assay to identify small molecule antagonists of the retinoid-related orphan receptor gamma (ROR-gamma) signaling pathway - cell viability counter screen (AID 1159520). Further: nearly all actives have a fitted effect of over 50% in size. Summed up:
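Tet-on ROR gamma CHO cells (1,000/well) were plated 4 hr, given compounds in DMSO for 2 hr at 37 C, then induced with 1 uM final doxycycline for 16 hr. Viability was read as ATP by CellTiter-Glo luminescence after 30 min.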

Experiment [6] addresses Nuclear receptor ROR-gamma (Homo sapiens) (UniProt P51449). In words: qHTS assay to identify small molecule antagonists of the retinoid-related orphan receptor gamma (ROR-gamma) signaling pathway (AID 1159521;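 further: CHO cells with doxycycline inducible ROR-gamma driving an RORE luciferase reporter; top concentration of the series differs between compounds; nearly all actives have a fitted effect of over 50% in size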). An outline of the steps: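 Tet-on ROR-gamma CHO cells with ROR response element-luciferase reporter; compounds added 2 hr before 1 uM doxycycline induction, then 16 hr at 37 C. Antagonism scored as decreased ONE-Glo luminescence.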

Experiment [7] is described as follows: qHTS assay to identify small molecule agonists of the AP-1 signaling pathway - cell viability counter screen (AID 1159525; calls by dose curve; further: nearly all actives have a fitted effect of over 55% in size; further: potency means the concentration at half of the fitted maximal effect). An outline of the steps: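 Each titration point was normalised to DMSO and tetra n-octyl ammonium bromide controls. The read was Cell Titer Glo luminescence after 30 min at RT, following 5 h compound exposure of ME-180 AP-1-bla cells at 37 °C.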

Experiment [8] in a line: qHTS assay to identify small molecule agonists of the AP-1 signaling pathway (AID 1159526; calls by dose curve; further: potency means the concentration at half of the fitted maximal effect).
A short description of experiment [9]: qHTS assay to identify small molecule agonists of the RXR signaling pathway - cell viability counter screen (AID 1159529). Further: nearly all actives have a fitted effect of over 50% in size. Further: potency means the concentration at half of the fitted maximal effect. An outline of the steps: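 RXR-alpha-UAS-bla HEK 293T cells in medium with 2% charcoal-stripped FBS were pre-incubated 5 hr, then compound-treated 16 hr at 37 C. Viability was read by CellTiter-Glo luminescence in the same wells as the beta-lactamase assay, with tetraoctyl ammonium bromide as positive control.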

The nature of experiment [10]: qHTS assay to identify small molecule antagonists of the retinoid acid receptor (RAR) signaling pathway - cell viability counter screen (AID 1159551). Further: nearly all actives have a fitted effect of over 35% in size. Summed up: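 In this counter screen, the RARE-luciferase line C3RL4 was exposed for 6 h at 37 C and 5% CO2 to compounds with retinol at 1 uM final. Cellular ATP, read by luminescence, served as the viability measure.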

Experiment [11] concerns the target Retinoic acid receptor RXR-alpha (Homo sapiens) (UniProt P19793). Briefly: qHTS assay to identify small molecule agonists of the RXR signaling pathway (AID 1159527; calls by dose curve; further: nearly all actives have a fitted effect of over 35% in size). An outline of the steps:
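GeneBLAzer RXR-alpha-UAS-bla HEK 293T cells in 2% charcoal-stripped FBS medium were exposed to compounds for 16 hr at 37 C in agonist mode. Beta-lactamase reporter read as 460/530 nm FRET ratio after 2 hr substrate loading.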

Experiment [12] can be described thus: qHTS assay to identify small molecule antagonists of the retinoic acid receptor (RAR) signaling pathway (AID 1159552; further: nearly all actives have a fitted effect of over 50% in size). An outline of the steps:
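Retinol signaling pathway inhibitors screened in C3RL4 RARE-luciferase reporter cells seeded overnight at 37 C, then compounds added with 1 uM (final) retinol as pathway substrate. After 6 hr at 37 C, luciferase luminescence read after 30 min at room temperature.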

Experiment [13] is described as follows: qHTS assay to identify small molecule agonists of the retinoic acid receptor (RAR) signaling pathway (AID 1159553). Further: potency means the concentration at half of the fitted maximal effect. The conditions noted are these: C3RL4 RARE luciferase reporter, agonist, 6 h; activation: at 73.3 µM (top of the series). An outline of the steps:
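In this cell-based screen, 1,000 C3RL4 cells per well were cultured overnight, dosed with test chemicals in DMSO for 6 hr, and assessed for RARE luciferase luminescence.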

Records with an inconclusive call do not appear. Active and inactive are the calls of the source. Unless noted, the call rests on the fitted dose curve; in most records, active means well fitted curve in the direction sought with a large enough effect in the repeat runs; inconclusive means weak or mixed curves; inactive means no such curve, though single readings can be large; an effect the other way counts as inactive or inconclusive.

Chain of Retinoic acid receptor RXR-alpha (Homo sapiens) (P19793 whole entry, looked up): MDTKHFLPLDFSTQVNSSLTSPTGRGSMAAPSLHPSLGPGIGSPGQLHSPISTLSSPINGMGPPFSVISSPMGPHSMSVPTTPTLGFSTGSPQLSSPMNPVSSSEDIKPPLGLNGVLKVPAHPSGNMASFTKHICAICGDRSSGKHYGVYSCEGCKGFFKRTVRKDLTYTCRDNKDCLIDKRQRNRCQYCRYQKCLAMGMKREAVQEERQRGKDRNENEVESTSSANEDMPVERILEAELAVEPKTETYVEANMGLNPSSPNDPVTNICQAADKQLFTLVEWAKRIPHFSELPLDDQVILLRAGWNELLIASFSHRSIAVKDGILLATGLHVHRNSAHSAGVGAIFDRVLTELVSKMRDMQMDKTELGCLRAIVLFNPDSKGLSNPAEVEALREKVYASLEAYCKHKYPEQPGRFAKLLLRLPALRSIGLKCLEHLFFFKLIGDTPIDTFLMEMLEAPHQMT

As for `c1ccc2sc(SN(C3CCCCC3)C3CCCCC3)nc2c1`, the Potency result in [1], in experiment [2], in experiment [3], in [4], in experiment [5] and in [6] was “inactive” throughout. In addition, the Potency result in experiment [7], in [8], in experiment [9] and in [10] was “inactive” throughout.

Consider `Oc1cccc(Nc2ccccc2)c1`, for which the Potency entry in experiment [1], in experiment [2], in experiment [3], in experiment [4], in experiment [5] and in experiment [6] was “inactive” in each case. The Potency entry in experiment [7], in [8], in experiment [11], in experiment [9], in [10] and in experiment [12] was “inactive” each time.

For the molecule `CN1CCCC(n2nc(Cc3ccc(Cl)cc3)c3ccccc3c2=O)CC1` (stereo unspecified), the Potency result in [2], in experiment [3], in experiment [4], in experiment [5], in [6] and in [7] was “inactive” in each case. Further, the Potency result in [10] was “inactive”. The values for the Potency in experiment [8] and in experiment [9] were 12 µM (active) and 5.35 µM (active), respectively.

On to `NCCNCCO`, for which the Potency result in [2], in experiment [3], in [4], in experiment [5], in experiment [6] and in experiment [8] was “inactive” throughout. For the same molecule, the Potency entry in [11], in experiment [9], in experiment [10], in [12] and in experiment [13] was “inactive” in each case.

Regarding `CCOC(=O)c1ccc(I)cc1`, the Potency result in experiment [1], in experiment [2], in experiment [3], in [4], in experiment [5] and in experiment [6] was “inactive” throughout. Moreover, the Potency entry in [7], in experiment [11], in experiment [9], in experiment [10], in [12] and in [13] was “inactive” each time.

Regarding `CC(=O)OCC(=O)NCCCOc1cccc(CN2CCCCC2)c1`, the Potency entry in experiment [1], in [2], in experiment [3], in [4], in experiment [5] and in [6] was “inactive” in each case. Moreover, the Potency entry in experiment [7], in experiment [8], in experiment [11], in [9] and in experiment [10] was “inactive” each time.

Consider `CC(C)=CCC1C(=O)N(c2ccccc2)N(c2ccccc2)C1=O`, for which the Potency entry in experiment [1], in experiment [2], in experiment [3], in experiment [4], in experiment [5] and in experiment [6] was “inactive” each time. Further, the Potency entry in experiment [7], in [8], in experiment [9], in experiment [10] and in experiment [12] was “inactive” throughout.

Regarding `CN1CC(=O)N2[C@H](c3ccc4c(c3)OCO4)c3[nH]c4ccccc4c3C[C@@H]2C1=O`, the Potency result in experiment [1], in experiment [2], in experiment [3], in experiment [4], in experiment [5] and in experiment [6] was “inactive” in each case. Also, the Potency entry in experiment [8], in experiment [11], in experiment [9], in experiment [10], in experiment [12] and in experiment [13] was “inactive” each time.

In the case of `CC(O)c1ccccc1` (stereo unspecified), the Potency entry in experiment [2], in experiment [3], in [4], in [5], in [6] and in experiment [8] was “inactive” throughout. The Potency result in experiment [11], in [9], in experiment [10] and in [12] was “inactive” in each case.

As to `C[C@H]1C[C@H](O)c2ccsc2S1(=O)=O`, the Potency result in experiment [1], in [2], in experiment [3], in [4], in [5] and in experiment [6] was “inactive” throughout. Further, the Potency result in experiment [8], in [11], in [9], in experiment [10], in [12] and in [13] was “inactive” throughout.

As to `CC1=C(CC=O)C(C)(C)CCC1`, the Potency entry in experiment [1], in experiment [2], in [3], in experiment [4], in experiment [5] and in experiment [6] was “inactive” in each case. The Potency entry in experiment [7], in experiment [8], in experiment [11], in experiment [9] and in [10] was “inactive” in each case.

Regarding `CO/N=C(/C(=O)N[C@@H]1C(=O)N2C(C(=O)O)=C(COC(N)=O)CS[C@H]12)c1ccco1`, the Potency entry in experiment [2], in [3], in experiment [4], in experiment [5], in [6] and in [7] was “inactive” in each case. In addition, the Potency result in [11], in experiment [9], in [10] and in experiment [12] was “inactive” throughout.

For `CC(CCC(=O)O)C(=O)O` (stereo unspecified), the Potency result in [1], in experiment [2], in experiment [3], in experiment [4], in [5] and in experiment [6] was “inactive” each time. The Potency result in experiment [8], in experiment [11], in [9] and in experiment [12] was “inactive” in each case.

Consider `Cc1ccc(C(C)(C)O)cc1`, for which the Potency entry in [1], in experiment [2], in experiment [3], in experiment [4], in experiment [5] and in experiment [6] was “inactive” each time. Besides, the Potency result in experiment [7], in [8], in experiment [11], in experiment [9] and in experiment [10] was “inactive” each time.

`CCOC(=O)[C@H](CCc1ccccc1)N[C@@H](C)C(=O)N(CC(=O)O)C1Cc2ccccc2C1`: the Potency result in experiment [1], in experiment [2], in experiment [3], in experiment [4], in experiment [5] and in experiment [6] was “inactive” each time. The Potency entry in experiment [8] and in [10] was “inactive” throughout. Also, the Potency in [7] is 19 µM (active); in [9], 5.35 µM (active).

For `c1ccc2c(c1)CCc1ccccc1N2`, the Potency result in experiment [1], in experiment [2], in [3], in experiment [4], in experiment [5] and in experiment [6] was “inactive” in each case. Besides, the Potency result in experiment [7], in experiment [11], in [10] and in experiment [12] was “inactive” throughout.

For `CC(=O)OCC[N+](C)(C)C`, the Potency result in experiment [1], in experiment [2], in experiment [3], in experiment [4], in experiment [5] and in experiment [6] was “inactive” throughout. In addition, the Potency entry in experiment [7], in experiment [9], in experiment [10], in experiment [12] and in experiment [13] was “inactive” each time.

With `Cc1cc(O)c(C)c(C)c1O`, the Potency result in experiment [2], in experiment [3], in [4], in experiment [5], in experiment [6] and in experiment [8] was “inactive” each time. Further, the Potency entry in [11], in [9] and in experiment [10] was “inactive” each time.

`CC(C)=CCC/C(C)=C/CC/C(C)=C/CCC(=O)OC/C=C(\C)CCC=C(C)C`: the Potency result in experiment [1], in [2], in [3], in experiment [4], in [5] and in experiment [6] was “inactive” throughout. For the same molecule, the Potency entry in experiment [8], in experiment [11], in [9], in [10] and in experiment [12] was “inactive” in each case.

As to `O=c1c(O)c(-c2ccc(O)cc2)oc2cc(O)cc(O)c12`, the Potency result in [1], in [2], in [3], in experiment [4], in experiment [5] and in experiment [6] was “inactive” in each case. Further, the Potency entry in experiment [7], in experiment [8], in experiment [11], in experiment [9] and in [12] was “inactive” each time. Further, the Potency in experiment [13] was 18.4 µM (active).

In the case of `CC(=O)Nc1ccc(C)cc1C`, the Potency result in [1], in experiment [2], in [3], in [4], in experiment [5] and in [6] was “inactive” throughout. Moreover, the Potency entry in [7], in experiment [8], in experiment [11], in experiment [9] and in experiment [10] was “inactive” each time.

Values taken from PubChem BioAssay (Tox21).
